Laboratory results reported in ChEMBL document CHEMBL2218924, “A broad activity screen in support of a chemogenomic map for kinase signalling research and drug discovery” (Biochem J, 2013).

How the values were obtained:
[1] = molecular target: Ribosomal protein S6 kinase beta-1 (Homo sapiens) (UniProt P23443); conditions: at 1 µM
[2] = molecular target: Ribosomal protein S6 kinase beta-1 (Homo sapiens) (UniProt P23443); conditions: at 10 µM
[3] = molecular target: Serine/threonine-protein kinase Nek7 (Homo sapiens) (UniProt Q8TDX7); conditions: at 1 µM
[4] = molecular target: T1, Serine/threonine-protein kinase NLK (Homo sapiens) (UniProt Q9UBE8); conditions: at 1 µM
T1 sequence (whole entry): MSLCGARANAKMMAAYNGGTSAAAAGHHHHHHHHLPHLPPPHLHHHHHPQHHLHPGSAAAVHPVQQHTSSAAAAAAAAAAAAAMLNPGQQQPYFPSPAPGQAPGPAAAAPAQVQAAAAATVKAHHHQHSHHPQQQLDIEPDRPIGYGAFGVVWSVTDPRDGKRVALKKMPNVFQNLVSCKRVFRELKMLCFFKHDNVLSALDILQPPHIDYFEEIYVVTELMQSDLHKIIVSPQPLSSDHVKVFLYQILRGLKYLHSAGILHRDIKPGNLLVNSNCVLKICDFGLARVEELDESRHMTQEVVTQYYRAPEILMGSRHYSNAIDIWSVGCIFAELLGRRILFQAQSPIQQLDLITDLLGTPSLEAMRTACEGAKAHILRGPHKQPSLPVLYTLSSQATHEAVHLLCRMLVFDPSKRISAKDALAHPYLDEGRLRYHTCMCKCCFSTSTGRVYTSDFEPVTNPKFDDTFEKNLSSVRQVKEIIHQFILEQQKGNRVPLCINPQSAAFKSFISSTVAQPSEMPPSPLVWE

[5] = molecular target: T1, Serine/threonine-protein kinase NLK (Homo sapiens); conditions: at 10 µM
[6] = molecular target: Serine/threonine-protein kinase PAK 2 (Homo sapiens) (UniProt Q13177); conditions: at 1 µM
[7] = molecular target: Serine/threonine-protein kinase PAK 2 (Homo sapiens) (UniProt Q13177); conditions: at 10 µM
[8] = molecular target: Serine/threonine-protein kinase PAK 4 (Homo sapiens) (UniProt O96013); conditions: at 1 µM
[9] = molecular target: Serine/threonine-protein kinase PAK 4 (Homo sapiens) (UniProt O96013); conditions: at 10 µM
[10] = molecular target: Serine/threonine-protein kinase PAK 5 (Homo sapiens) (UniProt Q9P286); conditions: at 1 µM
[11] = molecular target: Serine/threonine-protein kinase PAK 5 (Homo sapiens) (UniProt Q9P286); conditions: at 10 µM
[12] = molecular target: Serine/threonine-protein kinase PAK 6 (Homo sapiens) (UniProt Q9NQU5); conditions: at 1 µM
[13] = molecular target: Serine/threonine-protein kinase PAK 6 (Homo sapiens) (UniProt Q9NQU5); conditions: at 10 µM
[14] = molecular target: PAS domain-containing serine/threonine-protein kinase (Homo sapiens) (UniProt Q96RG2); conditions: at 10 µM
[15] = molecular target: Activated CDC42 kinase 1 (Homo sapiens) (UniProt Q07912); conditions: at 1 µM
[16] = molecular target: Activated CDC42 kinase 1 (Homo sapiens) (UniProt Q07912); conditions: at 10 µM
[17] = molecular target: ALK tyrosine kinase receptor (Homo sapiens) (UniProt Q9UM73); conditions: at 1 µM
[18] = molecular target: Serine/threonine-protein kinase Nek6 (Homo sapiens) (UniProt Q9HC98); conditions: at 10 µM
[19] = molecular target: Serine/threonine-protein kinase Nek7 (Homo sapiens) (UniProt Q8TDX7); conditions: at 10 µM
[20] = molecular target: Serine/threonine-protein kinase Nek6 (Homo sapiens) (UniProt Q9HC98); conditions: at 1 µM

Sequence of Serine/threonine-protein kinase PAK 2 (Homo sapiens) (Q13177 whole entry): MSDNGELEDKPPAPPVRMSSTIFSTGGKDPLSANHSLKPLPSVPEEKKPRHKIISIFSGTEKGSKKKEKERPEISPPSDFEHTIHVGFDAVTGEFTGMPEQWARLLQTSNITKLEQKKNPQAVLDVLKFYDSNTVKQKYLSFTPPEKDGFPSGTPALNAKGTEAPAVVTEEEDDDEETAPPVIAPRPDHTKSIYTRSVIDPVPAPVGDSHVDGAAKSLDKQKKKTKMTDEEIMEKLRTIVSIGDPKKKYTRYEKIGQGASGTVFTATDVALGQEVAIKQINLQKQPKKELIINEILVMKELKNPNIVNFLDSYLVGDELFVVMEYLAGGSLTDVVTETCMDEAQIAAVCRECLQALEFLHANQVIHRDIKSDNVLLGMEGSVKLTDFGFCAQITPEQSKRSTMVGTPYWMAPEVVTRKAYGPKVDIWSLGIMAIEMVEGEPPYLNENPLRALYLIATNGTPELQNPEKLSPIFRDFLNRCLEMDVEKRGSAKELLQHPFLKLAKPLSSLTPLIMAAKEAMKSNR
Sequence of Serine/threonine-protein kinase PAK 4 (Homo sapiens) (O96013 whole entry, looked up): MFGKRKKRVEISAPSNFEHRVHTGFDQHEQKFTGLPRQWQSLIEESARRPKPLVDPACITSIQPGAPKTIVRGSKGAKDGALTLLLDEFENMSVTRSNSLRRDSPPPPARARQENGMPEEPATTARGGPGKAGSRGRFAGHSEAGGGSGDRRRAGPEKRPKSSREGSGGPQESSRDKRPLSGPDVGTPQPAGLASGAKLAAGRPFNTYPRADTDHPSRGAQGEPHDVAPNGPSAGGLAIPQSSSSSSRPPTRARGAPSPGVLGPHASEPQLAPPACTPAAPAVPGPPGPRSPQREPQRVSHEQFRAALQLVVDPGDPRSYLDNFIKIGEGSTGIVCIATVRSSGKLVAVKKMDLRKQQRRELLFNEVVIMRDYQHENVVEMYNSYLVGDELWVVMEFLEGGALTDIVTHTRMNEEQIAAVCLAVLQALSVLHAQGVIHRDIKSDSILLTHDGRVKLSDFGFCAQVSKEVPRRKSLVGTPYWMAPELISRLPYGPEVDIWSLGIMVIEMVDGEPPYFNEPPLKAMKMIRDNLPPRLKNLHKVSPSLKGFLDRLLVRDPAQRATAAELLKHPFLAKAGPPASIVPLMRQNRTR
Sequence of Ribosomal protein S6 kinase beta-1 (Homo sapiens) (P23443 whole entry, looked up): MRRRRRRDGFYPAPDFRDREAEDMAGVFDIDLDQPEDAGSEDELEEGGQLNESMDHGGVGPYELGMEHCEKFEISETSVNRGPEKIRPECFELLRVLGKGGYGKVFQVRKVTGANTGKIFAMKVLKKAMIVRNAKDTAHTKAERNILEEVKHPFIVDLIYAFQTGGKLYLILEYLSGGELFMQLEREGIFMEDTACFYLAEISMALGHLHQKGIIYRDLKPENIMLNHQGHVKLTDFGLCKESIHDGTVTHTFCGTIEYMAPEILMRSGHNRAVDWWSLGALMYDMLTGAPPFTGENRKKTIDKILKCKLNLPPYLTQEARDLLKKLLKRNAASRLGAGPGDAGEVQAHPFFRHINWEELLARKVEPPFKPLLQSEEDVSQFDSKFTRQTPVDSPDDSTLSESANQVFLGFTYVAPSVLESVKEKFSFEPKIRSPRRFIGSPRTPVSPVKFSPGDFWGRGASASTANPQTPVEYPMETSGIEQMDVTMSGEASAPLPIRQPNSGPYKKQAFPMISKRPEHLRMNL
Sequence of PAS domain-containing serine/threonine-protein kinase (Homo sapiens) (Q96RG2 whole entry, the tested form may be a part): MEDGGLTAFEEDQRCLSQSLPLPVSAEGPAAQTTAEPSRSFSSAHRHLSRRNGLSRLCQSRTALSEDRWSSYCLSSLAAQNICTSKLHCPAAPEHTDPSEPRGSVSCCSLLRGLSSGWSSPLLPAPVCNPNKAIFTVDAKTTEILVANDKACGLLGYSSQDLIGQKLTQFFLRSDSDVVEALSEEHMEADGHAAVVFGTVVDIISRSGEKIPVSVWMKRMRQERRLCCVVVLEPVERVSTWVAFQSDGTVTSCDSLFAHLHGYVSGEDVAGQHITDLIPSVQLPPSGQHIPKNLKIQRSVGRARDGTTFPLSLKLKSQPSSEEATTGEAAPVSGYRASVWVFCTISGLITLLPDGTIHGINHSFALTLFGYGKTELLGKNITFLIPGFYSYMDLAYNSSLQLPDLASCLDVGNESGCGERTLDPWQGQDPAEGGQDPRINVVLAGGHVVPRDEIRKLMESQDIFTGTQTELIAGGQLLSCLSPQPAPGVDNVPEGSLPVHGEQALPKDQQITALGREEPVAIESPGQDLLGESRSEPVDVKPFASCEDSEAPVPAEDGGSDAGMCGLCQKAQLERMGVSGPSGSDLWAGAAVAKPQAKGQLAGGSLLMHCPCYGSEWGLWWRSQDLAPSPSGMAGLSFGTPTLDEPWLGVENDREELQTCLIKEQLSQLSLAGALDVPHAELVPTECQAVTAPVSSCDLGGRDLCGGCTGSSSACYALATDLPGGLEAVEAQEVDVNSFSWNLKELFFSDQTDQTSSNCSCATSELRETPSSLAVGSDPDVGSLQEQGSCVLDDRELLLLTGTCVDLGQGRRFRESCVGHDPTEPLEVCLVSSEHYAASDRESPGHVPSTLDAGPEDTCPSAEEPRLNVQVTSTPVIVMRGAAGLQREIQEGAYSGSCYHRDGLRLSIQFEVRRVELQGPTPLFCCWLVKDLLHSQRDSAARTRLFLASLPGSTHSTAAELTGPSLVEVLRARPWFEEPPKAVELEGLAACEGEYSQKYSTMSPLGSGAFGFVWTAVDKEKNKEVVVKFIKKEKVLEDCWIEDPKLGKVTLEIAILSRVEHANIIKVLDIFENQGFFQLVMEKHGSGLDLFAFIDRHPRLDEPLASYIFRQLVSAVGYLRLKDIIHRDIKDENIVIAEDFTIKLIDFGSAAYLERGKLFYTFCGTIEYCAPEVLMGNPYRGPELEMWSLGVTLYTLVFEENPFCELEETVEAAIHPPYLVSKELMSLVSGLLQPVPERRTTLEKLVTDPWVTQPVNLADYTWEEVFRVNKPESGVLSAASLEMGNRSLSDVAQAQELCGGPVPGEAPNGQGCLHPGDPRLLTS
Sequence of Serine/threonine-protein kinase Nek6 (Homo sapiens) (Q9HC98 whole entry): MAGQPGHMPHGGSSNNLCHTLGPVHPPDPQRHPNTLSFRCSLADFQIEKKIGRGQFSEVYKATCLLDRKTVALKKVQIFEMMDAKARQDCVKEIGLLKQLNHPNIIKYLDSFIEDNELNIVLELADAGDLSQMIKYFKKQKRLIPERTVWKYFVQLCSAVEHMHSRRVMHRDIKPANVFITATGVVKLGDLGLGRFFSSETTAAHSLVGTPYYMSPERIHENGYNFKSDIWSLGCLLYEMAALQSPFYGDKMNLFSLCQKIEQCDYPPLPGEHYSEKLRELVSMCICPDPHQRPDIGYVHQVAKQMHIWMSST
Sequence of ALK tyrosine kinase receptor (Homo sapiens) (Q9UM73 19-1620 limits assumed): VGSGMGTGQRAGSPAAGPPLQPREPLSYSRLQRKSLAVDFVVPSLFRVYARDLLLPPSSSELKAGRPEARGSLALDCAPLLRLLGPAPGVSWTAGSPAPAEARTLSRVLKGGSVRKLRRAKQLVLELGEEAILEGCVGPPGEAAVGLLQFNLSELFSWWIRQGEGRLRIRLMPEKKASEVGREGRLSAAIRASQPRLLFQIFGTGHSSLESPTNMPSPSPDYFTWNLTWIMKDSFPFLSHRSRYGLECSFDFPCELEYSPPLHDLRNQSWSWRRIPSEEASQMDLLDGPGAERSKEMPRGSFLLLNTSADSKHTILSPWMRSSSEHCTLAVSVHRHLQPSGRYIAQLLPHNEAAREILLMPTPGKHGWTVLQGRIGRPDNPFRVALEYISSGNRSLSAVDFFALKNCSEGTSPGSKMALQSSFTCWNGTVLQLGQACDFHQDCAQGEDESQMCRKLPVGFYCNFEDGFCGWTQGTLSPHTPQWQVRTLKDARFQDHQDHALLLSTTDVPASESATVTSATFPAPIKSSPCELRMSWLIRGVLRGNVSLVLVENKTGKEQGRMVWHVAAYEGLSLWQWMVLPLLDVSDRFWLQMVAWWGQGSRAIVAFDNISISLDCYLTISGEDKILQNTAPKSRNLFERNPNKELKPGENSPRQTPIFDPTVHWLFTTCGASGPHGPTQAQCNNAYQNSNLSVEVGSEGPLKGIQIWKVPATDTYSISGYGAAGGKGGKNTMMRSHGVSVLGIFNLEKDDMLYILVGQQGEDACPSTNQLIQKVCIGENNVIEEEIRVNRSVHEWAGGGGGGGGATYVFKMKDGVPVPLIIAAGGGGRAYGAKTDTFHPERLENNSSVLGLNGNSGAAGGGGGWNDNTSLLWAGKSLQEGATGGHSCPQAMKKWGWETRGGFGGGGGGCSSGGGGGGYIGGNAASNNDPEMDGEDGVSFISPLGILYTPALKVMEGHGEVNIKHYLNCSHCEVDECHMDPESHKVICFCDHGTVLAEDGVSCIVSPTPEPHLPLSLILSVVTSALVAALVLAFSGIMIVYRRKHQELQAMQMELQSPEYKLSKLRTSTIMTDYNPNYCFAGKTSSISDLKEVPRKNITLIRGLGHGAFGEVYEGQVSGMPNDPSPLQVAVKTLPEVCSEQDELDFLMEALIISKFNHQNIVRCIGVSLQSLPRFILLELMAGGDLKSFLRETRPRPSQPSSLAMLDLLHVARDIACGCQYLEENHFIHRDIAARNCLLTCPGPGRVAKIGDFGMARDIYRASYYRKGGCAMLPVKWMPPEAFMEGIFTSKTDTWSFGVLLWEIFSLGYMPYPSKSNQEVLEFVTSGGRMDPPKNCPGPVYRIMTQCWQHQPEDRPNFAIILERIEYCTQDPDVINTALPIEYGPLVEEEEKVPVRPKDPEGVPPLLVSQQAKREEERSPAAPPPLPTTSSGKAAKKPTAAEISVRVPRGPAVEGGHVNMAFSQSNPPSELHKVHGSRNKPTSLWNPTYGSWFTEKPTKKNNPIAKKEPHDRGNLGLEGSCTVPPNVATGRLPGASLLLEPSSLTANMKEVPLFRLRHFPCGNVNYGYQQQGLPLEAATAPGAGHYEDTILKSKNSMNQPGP

Compound | residual activity [1] | residual activity [2] | residual activity [3] | residual activity [4] | residual activity [5] | residual activity [6] | residual activity [7] | residual activity [8] | residual activity [9] | residual activity [10] | residual activity [11] | residual activity [12] | residual activity [13] | residual activity [14] | residual activity [15] | residual activity [16] | residual activity [17] | residual activity [18] | residual activity [19] | residual activity [20]
CC(=O)c1ccc(N2CCOCC2)cc1O | 55% | 46% | 98% (inactive) | 97% | 83% | 104% | 97% | 100% | 90% | 97% | 91% | 95% | 107% | 88% | 94% | 73% | 80% | – | – | –
CCN(CC)C(=O)c1ccc(Nc2nc(OCC3CCCCC3)c3nc[nH]c3n2)cc1 | 58% | 17% | 98% (inactive) | – | – | – | – | 18% | 2% | 43% | 3% | 58% | 23% | – | 5% | 1% | 65% | 95% | 82% (inactive) | –
NC(=O)c1ccc2[nH]c(-c3ccc(Oc4ccc(Cl)cc4)cc3)nc2c1 | 92% | 90% | 102% (inactive) | 88% | 59% | 111% | 82% | 97% | 92% | 99% | 113% | 110% | 103% | 123% | 77% | 61% | 75% | 113% | 104% (inactive) | 117% (inactive)
Cc1cccc(-c2[nH]c(C(C)(C)C)nc2-c2ccc3c(c2)OCO3)n1 | 93% | 65% | 94% (inactive) | 94% | 87% | 103% | 91% | 97% | 88% | 87% | 102% | – | – | – | 90% | 67% | 82% | 107% | 95% (inactive) | 90% (inactive)
Cc1cncc2cccc(S(=O)(=O)N3CCCN(C(=O)CN)C[C@H]3C)c12 | – | – | 88% (inactive) | 90% | 86% | – | 82% | 90% | 85% | 86% | 95% | 88% | 86% | 64% | 69% | 21% | 76% | – | 98% (inactive) | 88% (inactive)
c1ccc(-c2n[nH]cc2-c2ccnc3ccccc23)nc1 | 72% | 58% | – | 72% | 27% | 107% | 88% | 98% | 90% | 92% | 104% | – | – | 82% | 77% | 50% | 85% | – | – | –
O=C(Nc1cccc(Nc2cc(Nc3cccc(C(F)(F)F)c3)ncn2)c1)C1CC1 | 92% | 110% | 95% (inactive) | 63% | 27% | 116% | 83% | 94% | 79% | 100% | 98% | 104% | 90% | 64% | 79% | 26% | 88% | 126% | 93% (inactive) | 99% (inactive)
COc1cc2ncnc(Nc3ccc(NC(=O)c4ccccc4)cc3)c2cc1OC | 67% | 38% | – | – | 97% | – | 89% | 101% | 103% | 89% | 68% | 108% | 92% | 67% | 13% | 1% | 107% | – | 86% (inactive) | 103% (inactive)
COc1ccc(C(=O)Nc2sc3c(c2C(N)=O)CCCC3)cc1OC | 106% | 83% | 87% (inactive) | 88% | 90% | 96% | 90% | 92% | 86% | 104% | 116% | 95% | 93% | 90% | 77% | 54% | 56% | 103% | 83% (inactive) | 90% (inactive)
Oc1c2ccccc2c2c3c(cccc13)N=N2 | 55% | 14% | 99% (inactive) | 78% | 71% | 96% | 86% | 88% | 45% | 99% | 64% | 91% | 49% | 81% | 50% | 12% | 61% | 101% | 89% (inactive) | 107% (inactive)
O=C1Nc2ccccc2/C1=C1/Nc2ccccc2/C1=N\OCCC(O)CO (centres undefined) | 20% | 6% | 104% (inactive) | – | 70% | 80% | 78% | 44% | 12% | 61% | 30% | 81% | 27% | 116% | 14% | 1% | 24% | 113% | – | 113% (inactive)
CC[n+]1c(/C=C/N(C)c2ccccc2)n(-c2ccccc2)c2ccc(-c3nc4ccccc4s3)cc21 | 130% | 71% | 117% (inactive) | – | 89% | 109% | 81% | 103% | 100% | 104% | 119% | 102% | 96% | 43% | 110% | 77% | 88% | 88% | 138% (inactive) | 108% (inactive)
COc1cc2ncc(-c3ccccc3)nc2cc1OC | 63% | 47% | – | 100% | 93% | – | – | – | 93% | – | – | 92% | 74% | 93% | 96% | 56% | – | 89% | – | 80% (inactive)
Nc1cccc(-c2cc3c(Oc4cccc(O)c4)ncnc3[nH]2)c1 | 71% | 49% | – | 79% | 33% | 105% | 70% | 63% | 19% | 87% | 31% | 86% | 48% | 101% | 10% | -1% | 42% | – | – | –
